Assay results: PubChem BioAssay (Tox21)
Records with an inconclusive call do not appear. Active and inactive are the calls of the source. Unless noted, calls follow the shape of the dose curve; as a rule, active = well fitted curve in the direction sought with a large enough effect in the repeat runs; inconclusive = weak or mixed curves; inactive = no such curve, though single readings can be large; an effect the other way counts as inactive or inconclusive.

Legend:
[1] = qHTS assay to identify small molecule HDAC inhibitors - cell viability counter screen (AID 1259365); also: series mostly up to about 92 µM; nearly all actives have a fitted effect of over 50% in size
Method in brief: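 CellTiter-Glo luminescence (30 min, room temperature) reported viability after a 2 h compound exposure at 37 C. Cells: wild-type HCT-116, 1,500 per well, seeded the night before.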

[2] = qHTS assay to identify small molecule agonists of the sonic hedgehog signaling (Shh) pathway - cell viability counter screen (AID 1259366); also: nearly all actives have a fitted effect of over 50% in size
Method in brief: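 Cytotoxicity counter screen: CellTiter-Fluor reagent added after 23 h compound exposure, then 1 h at 37C and fluorescence read. Cells were 3T3 Gli1-Luc, seeded 2,000 per well and dosed 4 h post-plating.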

[3] = qHTS assay to identify small molecule antagonists of the sonic hedgehog signaling (Shh) pathway - cell viability counter screen (AID 1259367); also: nearly all actives have a fitted effect of over 55% in size
Method in brief: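 After a 4 hr settling period, 3T3 Gli1-Luc cells were treated with DMSO-dissolved chemicals and conditioned medium, kept 24 hr at 37C in 5% CO2, and assayed for viability by CellTiter-Fluor fluorescence following 1 hr reagent incubation.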

[4] = qHTS assay to identify small molecule agonists of the sonic hedgehog signaling (Shh) pathway (AID 1259368; calls by dose curve; also: series mostly up to about 92 µM; nearly all actives have a fitted effect of over 15% in size)
Method in brief: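 NIH/3T3-derived 3T3Gli1-Luc cells carrying a stably integrated Gli1 response element–firefly luciferase reporter were plated, left 4 hr at 37 C, then given compounds in DMSO for 24 hr. Luminescence was read 30 min after adding luciferase reagent.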

[5] = qHTS assay to identify small molecule antagonists of the sonic hedgehog signaling (Shh) pathway (AID 1259369; calls by dose curve; also: nearly all actives have a fitted effect of over 45% in size)
Method in brief: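 NIH/3T3-derived 3T3Gli1-Luc cells with stably integrated Gli1-Luc reporter were preincubated 4hr at 37 C, then given compounds in DMSO plus Shh conditioned medium and incubated 24hr. Firefly luciferase luminescence read after 30min reagent at room temperature.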

[6] = target: Estrogen receptor beta (Homo sapiens) (UniProt Q92731); assay: qHTS assay to identify small molecule antagonists of the estrogen receptor beta (ER-beta) signaling pathway (AID 1259378; active = well fitted inhibition curve with a large enough effect in the signal ratio in the repeat runs, not every such curve was filed as active; the % refers to the signal ratio)
Sequence of Estrogen receptor beta (Homo sapiens) (Q92731 whole entry, looked up): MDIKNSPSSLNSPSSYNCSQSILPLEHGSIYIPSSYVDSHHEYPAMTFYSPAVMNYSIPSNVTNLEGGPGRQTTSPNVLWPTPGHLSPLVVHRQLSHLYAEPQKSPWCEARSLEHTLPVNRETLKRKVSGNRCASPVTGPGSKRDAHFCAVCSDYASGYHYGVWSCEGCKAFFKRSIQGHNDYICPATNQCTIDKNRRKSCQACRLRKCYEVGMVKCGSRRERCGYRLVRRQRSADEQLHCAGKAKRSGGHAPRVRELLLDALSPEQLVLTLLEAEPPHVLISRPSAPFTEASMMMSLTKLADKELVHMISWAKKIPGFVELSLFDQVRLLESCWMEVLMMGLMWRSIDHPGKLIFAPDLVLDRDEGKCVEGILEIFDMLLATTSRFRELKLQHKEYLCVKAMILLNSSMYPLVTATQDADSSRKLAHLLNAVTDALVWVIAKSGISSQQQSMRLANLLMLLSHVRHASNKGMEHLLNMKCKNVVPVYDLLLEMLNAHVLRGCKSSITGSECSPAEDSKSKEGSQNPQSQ
Method in brief: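 ER-beta-UAS-bla HEK293T (GripTite) cells in 2% charcoal-stripped FBS medium were preincubated 6 hr at 37C, dosed with compound, then stimulated with 1 nM E2 (final) for 16 hr; beta-lactamase reporter read by B/G FRET fluorescence after 2 hr substrate loading.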

[7] = qHTS assay to identify small molecule agonists of the androgen receptor (AR) signaling pathway in the presence of an antagonist - cell viability counter screen (AID 1259379); also: series mostly up to about 92 µM; nearly all actives have a fitted effect of over 25% in size
Method in brief: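 MDA-kb2 human breast carcinoma cells (stable MMTV-luciferase, AR/GR responsive) were seeded 3,000 cells/well, pre-incubated 5 hr at 37C without CO2, then given 3.0uM nilutamide and compounds at 15 concentrations for 16 hr. Viability was read by CellTiter-Fluor fluorescence.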

[8] = qHTS assay to identify small molecule agonists of the estrogen receptor beta (ER-beta) signaling pathway - cell viability counter screen (AID 1259380); also: nearly all actives have a fitted effect of over 30% in size
Method in brief: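 ER-beta-UAS-bla HEK293T cells in medium with 2% charcoal-stripped FBS were preincubated 6 hr at 37C, dosed with compound in DMSO for 16 hr, then after the bla read, CellTiter-Glo was added for 30 min at room temperature; luminescence recorded.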

[9] = target: Androgen receptor (Homo sapiens) (UniProt P10275); assay: qHTS assay to identify small molecule agonists of the androgen receptor (AR) signaling pathway in the presence of an antagonist (AID 1259381; calls by dose curve; also: nearly all actives have a fitted effect of over 15% in size)
Sequence of Androgen receptor (Homo sapiens) (P10275 whole entry, looked up): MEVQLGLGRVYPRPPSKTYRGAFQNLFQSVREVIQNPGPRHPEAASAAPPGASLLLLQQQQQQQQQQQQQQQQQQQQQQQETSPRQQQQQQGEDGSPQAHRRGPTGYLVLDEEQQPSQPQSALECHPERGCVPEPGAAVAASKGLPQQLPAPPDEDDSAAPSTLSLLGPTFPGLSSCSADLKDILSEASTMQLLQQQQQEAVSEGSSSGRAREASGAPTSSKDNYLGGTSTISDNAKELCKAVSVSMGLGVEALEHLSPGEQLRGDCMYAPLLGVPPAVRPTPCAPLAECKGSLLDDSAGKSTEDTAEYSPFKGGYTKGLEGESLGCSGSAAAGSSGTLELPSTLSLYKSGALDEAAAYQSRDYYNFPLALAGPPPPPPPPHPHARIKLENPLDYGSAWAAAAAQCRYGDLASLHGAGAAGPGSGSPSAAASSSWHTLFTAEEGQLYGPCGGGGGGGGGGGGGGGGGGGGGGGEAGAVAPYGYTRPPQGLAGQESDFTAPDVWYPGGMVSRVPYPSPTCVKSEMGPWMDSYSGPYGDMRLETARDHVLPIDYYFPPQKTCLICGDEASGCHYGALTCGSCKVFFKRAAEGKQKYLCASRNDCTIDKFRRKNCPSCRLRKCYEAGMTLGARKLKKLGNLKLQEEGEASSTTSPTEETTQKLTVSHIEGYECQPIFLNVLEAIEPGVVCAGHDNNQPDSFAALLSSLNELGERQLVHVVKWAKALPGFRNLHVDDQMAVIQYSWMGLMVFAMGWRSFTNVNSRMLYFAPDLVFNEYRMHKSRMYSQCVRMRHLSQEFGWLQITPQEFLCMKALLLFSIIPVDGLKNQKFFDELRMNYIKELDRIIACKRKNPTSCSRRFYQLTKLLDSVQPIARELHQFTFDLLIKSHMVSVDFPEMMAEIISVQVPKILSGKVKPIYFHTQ
Method in brief: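 MDA-kb2 human breast carcinoma cells carrying an MMTV-luciferase reporter (AR- and GR-responsive) were treated with compounds at 15 concentrations plus 3.0uM final nilutamide for 16hr at 37C without CO2; luminescence was read after ONE-Glo addition.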

[10] = target: Estrogen receptor beta (Homo sapiens) (UniProt Q92731); assay: qHTS assay to identify small molecule agonists of the estrogen receptor beta (ER-beta) signaling pathway (AID 1259377; active = well fitted activation curve with a large enough effect in the signal ratio in the repeat runs, not every such curve was filed as active; the % refers to the signal ratio)
Method in brief: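 Ratiometric beta-lactamase FRET read-out came after 2 h substrate loading at room temperature. It followed 16 h compound treatment at 37C of GripTite HEK293T cells carrying a UAS-bla reporter, plated in 2% charcoal-stripped FBS medium.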

Measured: Potency

CCCCC(C)C(=O)O (stereo not given)
inactive: [1] | [2] | [3] | [4] | [5] | [6] | [7] | [8]

O=C(Oc1ccccc1C(=O)O)c1ccccc1O
inactive: [1] | [2] | [3] | [4] | [5] | [7]

Cc1ccc2c(c1)c1c3n2CCNC3CCC1 (stereo not given)
inactive: [1] | [2] | [3] | [4] | [5] | [7]

C[Si]1(C)N[Si](C)(C)N[Si](C)(C)N1
inactive: [1] | [2] | [3] | [4] | [5] | [7] | [8]

CCC(=O)c1ccc(O)cc1
inactive: [1] | [2] | [3] | [4] | [5] | [7] | [8]

CCN(CCO)c1cccc(C)c1
inactive: [1] | [2] | [3] | [4] | [5] | [7] | [8]

O=C(CN1CCN(Cc2ccc3c(c2)OCO3)CC1)N1c2ccccc2Sc2ccccc21
inactive: [1] | [2] | [3] | [4] | [5] | [7] | [9]

C[N+](C)(C)CC(O)CCl (stereo not given)
inactive: [1] | [2] | [3] | [4] | [5] | [7] | [8]

CCNC(=O)NCCCOc1cccc(CN2CCCCC2)c1
inactive: [1] | [2] | [3] | [4] | [5] | [7] | [8]

Cc1ccccc1C
inactive: [1] | [2] | [3] | [4] | [10] | [6] | [7] | [8]
